Measured values reported in PubChem BioAssay AID463173 (ICCB-Longwood Screening Facility, Harvard Medical School, 2010).
In all, about 52,000 compounds went through this assay and about 4,300 (8.3%) were called active. What follows is part of a selection rich in actives, with near analogues and random picks from the rest. Values without a mark were called inactive. Cut-off read from the data, not from the text of the source: active = survival mostly below about 52% (no sharp cut-off); inactive = mostly above about 56%.

The compounds below were run on DeltatarO mutant (assay: growth inhibition of S. aureus wild type versus tarO mutant, primary screen, teichoic acid synthesis inhibitors, RN4220, OD600 (AID 463173)). Conditions: OD600, 18 h, active compounds read low, screened at 18.75 µg/mL (by protocol).
In the case of O=C(NCC1CCCO1)C1CCCN1C(=O)Nc1ccc(Cl)cc1 (stereo not given), the survival is reported as 84%. CCC(C(=O)N1CCN(c2ccc(OC)cc2)CC1)n1nc(C)n2c(cc3occc32)c1=O (stereo not given) showed a survival of 117%. For COc1ccc(Cl)cc1NC(=O)c1cnc(N2CCCCC2)c2ccccc12, the survival was 78%. For Cc1ccc(NC(=O)Cn2nc(C(F)(F)F)c3c2CCCC3)cc1, the survival was 120%. Cc1c(CNC2CCCCCC2)c(C(=O)O)c(C)n1Cc1ccc(F)cc1Cl gave a survival of 80%. Cc1ccc2nc(NC(=O)c3ccc(S(=O)(=O)N4CCC(C)CC4)cc3)sc2c1 showed a survival of 93%. In the case of O=c1cc(CSc2n[nH]c(-c3ccccc3)n2)[nH]c2ccccc12, the survival is reported as 129%. In the case of Cc1ccc(Nc2nc(N)nc(CSc3nc4ccccc4s3)n2)cc1, the survival is reported as 25% (active). With O=C(CSc1nc2c([nH]c3ccccc32)c(=O)n1-c1ccccc1)N1CCCCCC1 the survival was 95%. In the case of O=C1CCCCCN1Sc1ccccc1, the survival is reported as 48% (active). Cc1cc(C)cc(NC(=O)Cn2c(=O)n(CC(=O)NCCc3ccccc3)c(=O)c3ccccc32)c1 was tested, and the survival was 62%. With C=CCNCc1cccn1-c1ccccc1 the survival was 76%. Cc1ccccc1Nc1c(-c2cccc(O)c2)nc2ccc(Br)cn12 was tested, and the survival was 64%. Work on COc1ccc(OC)c(S(=O)(=O)Nc2cc3c(C(C)=O)c(C)oc3c3ccccc23)c1 yielded a survival of 52%. In the case of Cc1ccc(Cl)cc1NC(=O)CSC1=Nc2ccccc2C2=NC(Cc3ccccc3)C(=O)N12 (stereo not given), the survival is reported as 71%. Work on CCc1ccc(NCc2cc3cc4c(cc3n(CC(=O)Nc3ccc(C)cc3)c2=O)OCO4)cc1 yielded a survival of 89%. For CCOc1ccc(NS(=O)(=O)c2ccc3[nH]cc(C(=O)NCCOC)c(=O)c3c2)cc1, the survival was 72%. Work on COc1ccc(-c2c(C)nn3c(C(F)(F)F)cc(-c4ccccc4)nc23)cc1 yielded a survival of 62%. In the case of CC(C(=O)Nc1ccc(F)c(Cl)c1)N1Cc2ccccc2C1=O (stereo not given), the survival is reported as 8% (active). Work on Cn1c(=O)oc2cc(S(=O)(=O)N3CCCC(C(=O)N4CCN(c5ccc(F)cc5)CC4)C3)ccc21 (stereo not given) yielded a survival of 92%. In the case of COc1ccc(NC(=O)c2cc3nc(-c4ccc(Cl)c(Cl)c4)cc(C(F)(F)F)n3n2)c(OC)c1, the survival is reported as 47% (active). COc1ccc(C)cc1NC(=O)N1CCN(c2cc(-c3noc(C)n3)ccc2C)CC1 showed a survival of 88%. In the case of Cc1cccc(CS(=O)(=O)Cc2ccc(C(=O)NCc3ccc(Cl)cc3)o2)c1, the survival is reported as 130%. O=C(NC1CCCCCC1)c1cc2c(Cl)nc3ccccc3c2s1 was tested, and the survival was 116%. With COc1ccccc1NC(=O)N1CCN(c2cc(-c3ccccc3)nc3ncnn23)CC1 the survival was 66%. For FC(F)(F)c1ccc2c(c1)ncc1c(-c3ccccc3)nn(-c3ccccc3)c12, the survival was 125%. In the case of Cc1ccc(-n2nc(C)c3c(C)cc(=O)n(CC(=O)NC(C)C)c32)cc1, the survival is reported as 105%. Cc1cc(-c2nc3ncccc3o2)ccc1NC(=O)c1ccccc1Br was tested, and the survival was 27% (active). With Cc1ccc(NC(=O)CSc2nccn2Cc2ccco2)cc1Cl the survival was 87%. CCc1ccc(-n2nc(C)c3c(C(=O)Nc4cc(OC)cc(OC)c4)cc(C)nc32)cc1 was tested, and the survival was 102%. For COc1cc(-c2nnc(SCC(=O)Oc3ccccc3Cl)o2)cc(OC)c1OC, the survival was 84%. In the case of COc1cc(-c2ccno2)ccc1S(=O)(=O)N1CCN(c2ccc(F)cc2)CC1, the survival is reported as 67%. With Clc1ccc(-c2nnn3c2nc(NCc2ccc4c(c2)OCO4)c2ccccc23)cc1 the survival was 59%. With CCS(=O)(=O)c1ncc(Cl)c(C(=O)N(Cc2ccccc2)c2ccc(OC)cc2)n1 the survival was 36% (active). In the case of COc1cc(NS(=O)(=O)c2ccc(NC(=O)c3ccc(Cl)cc3Cl)cc2)nc(OC)n1, the survival is reported as 98%. Cc1cc(=O)[nH]c(SCC(=O)OCc2ccccc2)c1C#N was tested, and the survival was 102%. CCOC(=O)c1nnc2c(-c3ccc(Cl)cc3)c(C)nn2c1C gave a survival of 49%. Work on CCN(CC)c1nn2c(=O)c(C(=O)NCCc3cccc(C)c3)cnc2s1 yielded a survival of 73%. Work on CCc1ccc(C(=O)c2cn(CC(=O)Nc3ccc(OC)cc3)c3cc4c(cc3c2=O)OCO4)cc1 yielded a survival of 81%. COc1cc(NC(=O)c2cc(-c3cccc(Cl)c3)on2)c(OC)cc1Cl was tested, and the survival was 61%. O=C1CSC(=O)N1CCOc1ccc(F)cc1 gave a survival of 80%. Cc1ccc(-c2cc(-c3ccc4c(c3)NC(=O)CO4)nc3c2COc2ccc(C)cc2-3)cc1 gave a survival of 96%. Cc1sc2ncn(CC(=O)Nc3ccc(C(C)C)cc3)c(=O)c2c1S(=O)(=O)N1CCN(c2ncccn2)CC1 showed a survival of 59%. Compound O=C(Cn1cc(SCc2ccc(C(F)(F)F)cc2)c2ccccc21)N1CCCC1 has a survival of 55%. Work on CCOC(=O)c1cc(-c2ccccc2)n(-c2cccc(C(=O)Nc3cccc(C(C)=O)c3)c2)c1C yielded a survival of 89%. In the case of COc1cccc(-c2ccc3c(N)c(C(=O)c4ccc(Br)cc4)sc3n2)c1, the survival is reported as 28% (active). Nc1nonc1-c1nc2ccccc2n1CCn1c(-c2nonc2N)nc2ccccc21 was tested, and the survival was 82%. Compound Cc1ccc2c(Sc3ccc(Cl)cc3)c(C(=O)N3CCC(C)CC3)[nH]c2c1 has a survival of 69%. Cc1ccc(NC(=O)N2CCN(C(=O)c3nsc4ccccc34)CC2)cc1C was tested, and the survival was -5% (active). Work on COC(=O)c1c(-c2ccc(Cl)cc2)noc1N1CCN(c2ccc(F)cc2)CC1 yielded a survival of 83%. COc1ccc(NC(=O)C2CCC(CNS(=O)(=O)c3ccc4c(c3)C(C)(C)C(=O)N4C)CC2)cc1 (stereo not given) gave a survival of 54%. Cc1cc(OC(C)C(=O)N2CCC(c3nc4ccccc4o3)CC2)ccc1Cl (stereo not given) was tested, and the survival was 57%. Compound O=C(O)C1CCCCC1C(=O)Nc1cccc(C(=O)N2CCCCC2)c1 (stereo not given) has a survival of 101%. In the case of CC(C)CCNC(=O)c1ccc2c(c1)N(C)C(=O)c1ccccc1S2, the survival is reported as -5% (active). COc1cc(NC(=O)c2cc3c(=O)n(Cc4cccs4)ccc3nc2C)cc(OC)c1OC was tested, and the survival was 0% (active). For Cc1ccc(CNS(=O)(=O)c2ccc3[nH]c4c(c3c2)CCCC4)cc1, the survival was 84%. With CCN(C(=O)CSc1nc2ccccc2n1CC(=O)Nc1cccc(C#N)c1)c1ccccc1 the survival was 122%. Cc1cccc(N2CCN(C(=O)CCc3c(C)nc4ncnn4c3C)CC2)c1C gave a survival of 79%. COC(=O)c1ccc(C(=O)Nc2ccc(-c3nc4cc(NC(=O)c5ccc(C(=O)OC)cc5)ccc4o3)cc2)cc1 showed a survival of 60%. Work on CCOc1ccc(NC(=O)Cn2cc(S(=O)(=O)c3ccc(C)cc3)c(=O)c3cc(F)ccc32)cc1 yielded a survival of 74%. With Cc1ccc2c(=O)cc(C(=O)Nc3c(C)cccc3C)oc2c1 the survival was 44% (active). For CC(C)(C)c1ccc(OCCSc2nc(-c3cccs3)nc3cc(=O)[nH]n23)cc1, the survival was 78%. In the case of Cc1ccc(CSCC(=O)N2CCN(c3ccc(F)cc3)CC2)cc1, the survival is reported as 70%. CC1CCc2c(sc3nnn(CC(=O)Nc4ccccc4Cl)c(=O)c23)C1 (stereo not given) gave a survival of 71%. COc1cc(C(=O)N2CCC(c3ccncc3)CC2)cc(OC)c1OC was tested, and the survival was 88%. N#CC(C#N)=Cc1cn(CC(=O)Nc2ccccc2)c2ccccc12 was tested, and the survival was 66%. CCOC(=O)Cn1c(=O)n(C2CCCCC2)c2nc(-c3ccc(OCC)cc3)nc(C(N)=O)c21 was tested, and the survival was 86%. Work on Cc1ccc(C2C=C(c3ccc(Cl)cc3)Nc3nc(NC(=O)c4ccco4)nn32)cc1 (stereo not given) yielded a survival of 67%. CCS(=O)(=O)N1CC(=O)N(c2cc(C)cc(C)c2)C(C)(C(=O)NC2CCCCC2)C1 (stereo not given) gave a survival of 92%. COCCNC(=O)Cn1c(=O)n(-c2ccc(C)c(C)c2)c(=O)c2c3c(sc21)CCCCC3 was tested, and the survival was 86%. Work on COc1ccc(-c2cc3ccc(O)c(CN4CCCC(C)C4)c3oc2=O)cc1 (stereo not given) yielded a survival of 79%. With COc1cc(C(=O)Nc2sc3c(c2C(N)=O)CCC(C)C3)cc(OC)c1OC (stereo not given) the survival was 53%. COc1cccc(-n2c(-c3ccco3)nc3c(cnn3-c3ccc(C)cc3)c2=O)c1 was tested, and the survival was 52% (active). CC(=O)N1c2c(cc(Br)cc2S(=O)(=O)Nc2ccc(OC(F)(F)F)cc2)CC1C (stereo not given) was tested, and the survival was 66%. In the case of CCn1cc(C(=O)NC(C)c2ccccc2)c(=O)c2cc(S(=O)(=O)N3CCc4ccccc4C3)ccc21 (stereo not given), the survival is reported as 80%. Work on O=C(C1CCCCC1)N1CCN(c2ncnc3c2cnn3-c2ccccc2)CC1 yielded a survival of 101%. In the case of CCNC(=S)Nc1cc(-c2ccc(Cl)cc2)[nH]n1, the survival is reported as 20% (active). In the case of CCN(CC)c1ccc(NC(=O)C2CCN(S(=O)(=O)c3ccc4c(c3)oc(=O)n4C)CC2)c(C)c1, the survival is reported as 90%. COc1ccc(NC(=O)CC2Nc3cccc4cccc(c34)NC2=O)cc1 (stereo not given) was tested, and the survival was 41% (active). For Cc1cc(C)cc(Oc2nc3ccccn3c(=O)c2/C=C(\C#N)c2nc3ccccc3s2)c1, the survival was 60%. For COc1ccc2oc(=O)c(C(=O)N3CCN(c4cc(Cl)ccc4Cl)CC3)cc2c1, the survival was 48% (active). With CC1=C(C(=O)Nc2ccccc2)C(c2ccc(C)o2)NC(=S)N1 (stereo not given) the survival was 61% (active). In the case of COc1ccc(CCNC(=O)c2cnn(-c3cccc(C)c3)c2C2CCN(C(=O)OC(C)(C)C)CC2)cc1OC, the survival is reported as 67%. For O=C(CCc1ccccc1)NN1C(=O)c2ccccc2C1=O, the survival was 61%. For Cc1cc(C)cc(OCc2ccc(C(=O)Nc3ccccc3F)o2)c1, the survival was 45%.
